Laboratory results from the supplement of paper PMC6897291.
“And” between values parts separate entries of the source, which are not always exact repeats. Equal values may be shown once.

Test system: U-2932
Test: growth inhibition by drug alone (1 - RLU/untreated control) (fraction); higher = stronger inhibition
Conditions: 177Lu-lilotomab satetraxetan 0 ug/ml
Protocol: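 U-2932 ABC-DLBCL cells were pretreated or not for 18 h with 1 ug/ml 177Lu-lilotomab satetraxetan (600 MBq/mg), washed and seeded (3000 cells/well) on 384-well plates pre-printed with the Selleck Cambridge Cancer Compound library. Viability was read by RealTime-Glo luminescence on days 3-6 after seeding. Effect = 1 - RLU/mean RLU of the 48 untreated no-drug control wells per plate; Bliss score = (M-E)/(1-Fa), with E the expected Bliss-additive effect.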

Cc1ccc(S(=O)(=O)C=CC#N)cc1
growth inhibition by drug alone (10 nM, time (day): 3): 0.107 | growth inhibition by drug alone (10 nM, time (day): 4): 0.0923 | growth inhibition by drug alone (10 nM, time (day): 5): -0.0275 | growth inhibition by drug alone (10 nM, time (day): 6): -0.041 | growth inhibition by drug alone (1000 nM, time (day): 3): -0.00518 | growth inhibition by drug alone (1000 nM, time (day): 4): 0.09 | growth inhibition by drug alone (1000 nM, time (day): 5): 0.058 | growth inhibition by drug alone (1000 nM, time (day): 6): -0.0332

O=C(O)c1ccc2cc(-c3ccc(O)c(C45CC6CC(CC(C6)C4)C5)c3)ccc2c1
growth inhibition by drug alone (10 nM, time (day): 3): 0.159 | growth inhibition by drug alone (10 nM, time (day): 4): 0.0954 | growth inhibition by drug alone (10 nM, time (day): 5): -0.0581 | growth inhibition by drug alone (10 nM, time (day): 6): -0.0515 | growth inhibition by drug alone (1000 nM, time (day): 3): 0.757 | growth inhibition by drug alone (1000 nM, time (day): 4): 0.836 | growth inhibition by drug alone (1000 nM, time (day): 5): 0.861 | growth inhibition by drug alone (1000 nM, time (day): 6): 0.877

CO[C@H]1C[C@@H]2CC[C@@H](C)[C@@](O)(O2)C(=O)C(=O)N2CCCC[C@H]2C(=O)O[C@H]([C@H](C)C[C@@H]2CC[C@@H](O)[C@H](OC)C2)CC(=O)[C@H](C)/C=C(\C)[C@@H](O)[C@@H](OC)C(=O)[C@H](C)C[C@H](C)/C=C/C=C/C=C/1C [Rapamycin (Sirolimus)]
growth inhibition by drug alone (10 nM, time (day): 3): 0.724 | growth inhibition by drug alone (10 nM, time (day): 4): 0.686 | growth inhibition by drug alone (10 nM, time (day): 5): 0.609 | growth inhibition by drug alone (10 nM, time (day): 6): 0.544 | growth inhibition by drug alone (1000 nM, time (day): 3): 0.737 | growth inhibition by drug alone (1000 nM, time (day): 4): 0.722 | growth inhibition by drug alone (1000 nM, time (day): 5): 0.658 | growth inhibition by drug alone (1000 nM, time (day): 6): 0.599

COCC[n+]1c2c(n(Cc3cnccn3)c1C)C(=O)c1ccccc1C2=O
growth inhibition by drug alone (10 nM, time (day): 3): 0.948 | growth inhibition by drug alone (10 nM, time (day): 4): 0.947 | growth inhibition by drug alone (10 nM, time (day): 5): 0.963 | growth inhibition by drug alone (10 nM, time (day): 6): 0.974 | growth inhibition by drug alone (1000 nM, time (day): 3): 0.989 | growth inhibition by drug alone (1000 nM, time (day): 4): 0.989 | growth inhibition by drug alone (1000 nM, time (day): 5): 0.989 | growth inhibition by drug alone (1000 nM, time (day): 6): 0.989

COc1cc2c(cc1O)CC[C@@H]1[C@@H]2CC[C@]2(C)[C@@H](O)CC[C@@H]12 [2-Methoxyestradiol]
growth inhibition by drug alone (10 nM, time (day): 3): -0.0505 | growth inhibition by drug alone (10 nM, time (day): 4): -0.0559 | growth inhibition by drug alone (10 nM, time (day): 5): -0.104 | growth inhibition by drug alone (10 nM, time (day): 6): -0.0895 | growth inhibition by drug alone (1000 nM, time (day): 3): 0.719 | growth inhibition by drug alone (1000 nM, time (day): 4): 0.771 | growth inhibition by drug alone (1000 nM, time (day): 5): 0.777 | growth inhibition by drug alone (1000 nM, time (day): 6): 0.788

C/C(=C\C(=O)Nc1ccccc1C(=O)O)c1ccc2ccccc2c1
growth inhibition by drug alone (10 nM, time (day): 4): 0.0133 and 0.0332 | growth inhibition by drug alone (1000 nM, time (day): 3): -0.0224 and -0.014 | growth inhibition by drug alone (1000 nM, time (day): 5): -0.0613 and -0.0571 | growth inhibition by drug alone (1000 nM, time (day): 6): -0.273 and -0.127
